Molecules are shown by their SMILES. Several values for one entry are separate records, joined by “and”; a condition that tells them apart may be missing. Identical values can stand only once. Inconclusive results are not listed. Activity calls are given as the source filed them. The call rests on the fitted dose curve; in most records, active means well fitted curve in the direction sought with a large enough effect; inconclusive means small, poorly fitted or top-dose-only effect, or another doubt; inactive means no such curve, though single readings can be large; an effect the other way counts as inactive or inconclusive.

Assay [1] in a line: qHTS Screen of the MIPE 4.0 Collection Against Ewings Sarcoma (TC32) (AID 1259256). Further: nearly all actives have a fitted effect of over 45% in size. In a few lines:
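Measured: ATP luminescence (CellTiter-Glo) 10 min after reagent addition, following 48 h drug treatment. Relative luciferase units converted to percent activity, with no-cell wells as full and DMSO wells as zero inhibition.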
(In general: In qHTS, concentration-response curves come from the screen itself.)

The nature of assay [2]: P-glycoprotein substrates identified in KB-3-1 adenocarcinoma cell line, qHTS therapeutic library screen (AID 1346986). Further: nearly all actives have a fitted effect of over 60% in size.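 Further: potency is for cytotoxicity meaning loss of cell viability.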 In a few lines:
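Using luminescence to quantify ATP, parental and P-gp-overexpressing KB cells were compared after 72 h compound titration. KB-8-5-11 was also run with the P-gp inhibitor tariquidar.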

Assay [3] can be described thus: P-glycoprotein substrates identified in KB-8-5-11 adenocarcinoma cell line, qHTS therapeutic library screen (AID 1346987). Further: nearly all actives have a fitted effect of over 65% in size. The essentials: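 Human cervical adenocarcinoma KB-8-5-11 cells, selected in colchicine to over-express P-gp and assayed without it, were exposed for 72 h to titrated compounds. An ATP-based luminescent viability signal gave AC50.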
Assay [4] in a line: NS1 protein of Zika virus - qHTS assay to identify small molecule inhibitors in human HEK 293 cells (AID 1347053). Further: nearly all actives have a fitted effect of over 55% in size. In a few lines: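 TR-FRET signal from two anti-ZIKV NS1 antibodies quantified NS1 in HEK 293 cells 24 h after MR766 infection at MOI = 0.5; compounds were added 1 h before virus. Uninfected cells and infected cells defined the NS1 normalization range.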
The nature of assay [5]: qHTS of pediatric cancer cell lines to identify multiple opportunities for drug repurposing: Primary screen for DAOY cells (AID 1347090). Further: nearly all actives have a fitted effect of over 55% in size. The essentials:
(§1)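 Eight- or eleven-point concentration series, 48 h treatment at 37 degrees C in growth media; readout CellTiter-Glo luminescence. Potency and efficacy were taken from the concentration-response curves.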

Assay [6] can be described thus: qHTS of pediatric cancer cell lines to identify multiple opportunities for drug repurposing: Primary screen for SJ-GBM2 cells (AID 1347091). The essentials:
as §1

The nature of assay [7]: qHTS of pediatric cancer cell lines to identify multiple opportunities for drug repurposing: Primary screen for A673 cells (AID 1347092). Further: nearly all actives have a fitted effect of over 45% in size. The essentials:
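A673 cells (500-1,000 cells/well) were treated 48 hours at 37 degrees C with compounds at 11-point (0.78 nM to 46 µM) or 8-point (0.59 nM to 46 µM) dilutions. Viability read by CellTiter-Glo luminescence; concentration-response curves fitted.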

A short description of assay [8]: qHTS of pediatric cancer cell lines to identify multiple opportunities for drug repurposing: Primary screen for SK-N-MC cells (AID 1347093). In a few lines: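 Metabolically active cells were quantified by ATP-dependent luminescence (CellTiter-Glo, 15 min at room temperature) following 48 h treatment. Cells had been plated at 500-1,000 per well and settled for 5 h beforehand.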

Assay [9] is described as follows: qHTS of pediatric cancer cell lines to identify multiple opportunities for drug repurposing: Primary screen for BT-37 cells (AID 1347094). The essentials: (§2)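 Following a 5-hour attachment period, cells at 500-1,000/well received compounds and were cultured for 48 hours. CellTiter-Glo was added and luminescence read to estimate viable, metabolically active cells.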

Assay [10] can be described thus: qHTS of pediatric cancer cell lines to identify multiple opportunities for drug repurposing: Primary screen for NB-EBc1 cells (AID 1347095). In a few lines: as §2
The nature of assay [11]: qHTS of pediatric cancer cell lines to identify multiple opportunities for drug repurposing: Primary screen for Saos-2 cells (AID 1347097). Further: nearly all actives have a fitted effect of over 40% in size. The essentials: as §2
Assay [12] can be described thus: qHTS of pediatric cancer cell lines to identify multiple opportunities for drug repurposing: Primary screen for NB1643 cells (AID 1347099). Further: nearly all actives have a fitted effect of over 50% in size. In a few lines: as §2
Assay [13] can be described thus: qHTS of pediatric cancer cell lines to identify multiple opportunities for drug repurposing: Primary screen for LAN-5 cells (AID 1347100). In a few lines: (§3)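 Cells (500-1,000/well) in growth media were settled 5 h at 37 degrees C, then given compounds for 48 h. Viability was read as CellTiter-Glo luminescence. Primary runs used MIPE at 11 points (0.78 nM-46 µM) and NPC at 8 points (0.59 nM-46 µM); follow-ups used 11 points.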

A short description of assay [14]: qHTS of pediatric cancer cell lines to identify multiple opportunities for drug repurposing: Primary screen for TC32 cells (AID 1347089). Further: nearly all actives have a fitted effect of over 60% in size. The essentials:
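TC32 cells, 500-1,000/well in growth medium, compound-treated 48 h at 37 °C; viability from CellTiter-Glo luminescence. Primary screen: MIPE 11-point (0.78 nM–46 µM final), NPC 8-point (0.59 nM–46 µM final); confirmatory at 11-point dilutions.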

Assay [15] in a line: qHTS of pediatric cancer cell lines to identify multiple opportunities for drug repurposing: Primary screen for SK-N-SH cells (AID 1347098). Further: nearly all actives have a fitted effect of over 65% in size. The essentials:
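Cells (500-1,000/well) rested 5 h, then received compounds for 48 h; metabolically active cells were measured by CellTiter-Glo luminescence. Final concentrations spanned up to 46 µM (MIPE, 11-point) or 0.59 nM-46 µM (NPC, 8-point) in primary screens, 11-point in follow-ups.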

Assay [16] can be described thus: qHTS of pediatric cancer cell lines to identify multiple opportunities for drug repurposing: Primary screen for U-2 OS cells (AID 1347096). Further: nearly all actives have a fitted effect of over 50% in size. In a few lines: as §3
Potency means the concentration at half of the fitted maximal effect.

Regarding `CNC(=O)Nc1ccc(-c2nc(N3CC4CCC(C3)O4)c3cnn(C4CCC5(CC4)OCCO5)c3n2)cc1`, the Potency in [1] is 7.4 nM (active); in assay [2], 41.1 nM (active); in assay [3] it was 14.8 nM (active) and 184 nM (active); in assay [4], 16600 nM (active); in assay [5] it was 29.6 nM (active); in assay [6], 29.6 nM (active). For the same molecule, the Potency was 372 nM (active) in assay [7]; 2.6 nM (active) in assay [8]; 30.6 nM (active) in [9]; 132 nM (active) in assay [10]; 209 nM (active) in assay [11]; 6620 nM (active) in assay [13]. In addition, the Potency entry in assay [12] is “inactive”.
Regarding `CCNC(=O)Nc1ccc(-c2nc3c(c(N4CCOC[C@H]4C)n2)CCN(C2COC2)C3)cc1`, the Potency in assay [1] was 935 nM (active); in assay [2] it was 580 nM (active); in [3], 1.84 µM (active); in [14] it was 3300 nM (active); in [6] it was 743 nM (active); in assay [7], 1480 nM (active). Moreover, the Potency in [8] was 209 nM (active); in assay [9], 1720 nM (active); in assay [10], 1180 nM (active); in assay [11] it was 4690 nM (active); in assay [15], 17100 nM (active). Moreover, the Potency entry in assay [4] was “inactive”.
In the case of `NC1=N[C@H]2[C@H](CS[C@H]2CCCCC(=O)O)N1`, the Potency entry in [1], in assay [2], in [3], in assay [4], in [14] and in [5] was “inactive” each time. In addition, the Potency entry in assay [6], in assay [8], in assay [9], in [16], in assay [11] and in [12] was “inactive” each time. Besides, the Potency entry in [13] is “inactive”.
Consider `CCCCCCCCCCCCCCCC(=O)OC[C@@H](NC(=O)C(Cl)Cl)[C@H](O)c1ccc([N+](=O)[O-])cc1`, for which the Potency entry in assay [1], in assay [2], in [3], in assay [4], in assay [14] and in assay [5] was “inactive” throughout. Besides, the Potency entry in assay [6], in [7], in assay [8], in assay [9], in assay [10] and in [16] was “inactive” throughout. Further, the Potency result in [11], in assay [15], in assay [12] and in [13] was “inactive” throughout.
With `COc1ccc([C@@H]2CNC(=O)C2)cc1OC1CCCC1`, the Potency is 1870 nM (active) in assay [1]; 3720 nM (active) in [5]; 743 nM (active) in [7]; 469 nM (active) in [8]; 27300 nM (active) in assay [9]; 3040 nM (active) in assay [15]. For the same molecule, the Potency in [12] was 1320 nM (active). Also, the Potency result in assay [2], in assay [3], in assay [4], in [14], in [6] and in assay [10] was “inactive” each time. Besides, the Potency result in assay [16] and in [13] was “inactive” throughout.
On to `OC[C@@H](O)[C@@H](O)[C@H](O)[C@@H](O)CO`, for which the Potency entry in [1], in assay [2], in assay [3], in [4], in assay [14] and in assay [5] was “inactive” throughout. In addition, the Potency result in assay [7], in assay [8], in assay [9], in assay [10], in assay [16] and in [11] was “inactive” in each case. For the same molecule, the Potency entry in [15], in [12] and in assay [13] was “inactive” in each case.
Turning to `CC(=O)O[C@]1(C(C)=O)CC[C@H]2[C@@H]3C=C(C)C4=CC(=O)CC[C@]4(C)[C@@H]3CC[C@@]21C`, the Potency was 5260 nM (active) in assay [1]; 7430 nM (active) in assay [5]; 14800 nM (active) in [6]; 2350 nM (active) in assay [7]; 2090 nM (active) in assay [8]; 4320 nM (active) in [9]. The Potency in [10] was 2350 nM (active); in [11], 11800 nM (active); in assay [15], 3040 nM (active); in assay [12] it was 2640 nM (active); in assay [13], 5900 nM (active). Further, the Potency result in assay [2], in [3] and in assay [4] was “inactive” in each case.
Turning to `Cn1cc(C=CC(=O)c2cccc(F)c2)cc1C=CC(=O)NO`, the Potency was 20900 nM (active) in [1]; 9350 nM (active) in [7]; 2960 nM (active) in assay [8]; 24100 nM (active) in assay [15]; 4690 nM (active) in assay [12]. Further, the Potency entry in [2], in assay [3], in assay [4], in [14], in assay [6] and in assay [9] was “inactive” in each case. Besides, the Potency result in assay [10] and in assay [16] was “inactive” throughout.
In the case of `C[N+]1(C)[C@@H]2C[C@@H](OC(=O)C(O)(c3cccs3)c3cccs3)C[C@H]1[C@@H]1O[C@@H]12`, the Potency result in [1], in [2], in assay [3], in [4], in assay [14] and in [6] was “inactive” in each case. Further, the Potency result in assay [7], in assay [8], in assay [9], in assay [10], in assay [16] and in assay [11] was “inactive” in each case. Moreover, the Potency entry in [15], in assay [12] and in assay [13] was “inactive” in each case.
`O=C(Nc1ccc(Oc2ccnc3[nH]ccc23)c(F)c1)c1cccn(-c2ccc(F)cc2)c1=O`: the Potency entry in assay [1], in [2], in [3], in assay [4], in assay [14] and in [5] was “inactive” throughout. Also, the Potency result in assay [9], in [16], in assay [15], in assay [12] and in assay [13] was “inactive” throughout. Further, the Potency is 16600 nM (active) in assay [6] and 20900 nM (active) in assay [11].
Take `COc1ccc(Nc2cc(-c3cnc(N)nc3)nc(N3CCOCC3)n2)cn1`: the Potency in [1] was 5260 nM (active); in assay [2], 1460 nM (active); in [3], 1.48 µM (active); in assay [4], 16600 nM (active); in assay [14], 4660 nM (active); in assay [5] it was 4690 nM (active). The Potency in assay [7] is 5900 nM (active); in [8], 372 nM (active); in [9], 13700 nM (active); in assay [10] it was 2960 nM (active); in assay [16] it was 14800 nM (active); in assay [11], 1180 nM (active). Moreover, the Potency in assay [15] was 7640 nM (active); in assay [12], 2960 nM (active); in [13], 4180 nM (active).
In the case of `CN[C@H]1[C@@H](O)[C@@H]2O[C@@H]3O[C@H](C)CC(=O)[C@]3(O)O[C@@H]2[C@@H](NC)[C@H]1O`, the Potency is 1050 nM (active) in assay [1]; 13100 nM (active) in [14]; 296 nM (active) in assay [5]; 590 nM (active) in assay [6]; 74.3 nM (active) in assay [7]; 166 nM (active) in assay [8]. For the same molecule, the Potency in assay [9] was 9680 nM (active); in assay [10] it was 8330 nM (active); in [16], 2960 nM (active); in assay [11] it was 1870 nM (active); in [15], 6070 nM (active); in assay [12], 1870 nM (active). In [13], the Potency is 166 nM (active). Further, the Potency result in assay [2], in assay [3] and in assay [4] was “inactive” in each case.

These data come from PubChem BioAssay (NCATS).
